# Experimental data: the supplement of paper PMC6555819
# System: VDR:RXRa (NR concentration 270 nM, RXRa partner concentration 90 nM)
# Assay: PBM binding z-score (relative to random genomic background probes); higher = stronger binding; sequences stand for … in GC…GCGATTGACAGCGTAGAATGAAGG
# Protocol: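 Protein-binding microarray (Agilent 4x180K custom design, double-stranded 60-nt probes: 5' GC cap, 34-nt variable region, 24-nt constant primer region; full probe sequence given). Purified or IVT nuclear receptor:RXRα heterodimers (3:1 NR:RXRα, mostly 270:90 nM) or homodimers were incubated for 1 h in PBS with 2% milk and no ligand, then detected with Alexa488 antibodies. Fluorescence from o1-orientation probes (~5 replicates averaged) was converted to z-scores against 500 random hg19 background probes. Variable regions are seed direct-repeat (DR0–DR5) sites, all their single-nucleotide variants and half-site ablations.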
row,Sequence,PBM binding z-score
1,ATCGAAATGTCGAGGTGAGTATAGAGAAAGGGAA,-0.253
2,GGTGCTAGGTCAGGTTGGTCAGCTAACGGGTACG,1.25
3,GCTTGTAGATAAAGGTTAAGAAAGACTAAGCTAA,0.626
4,CGTCCAAGGTCAATGCTAGGTCAGAGAAAGCATT,4.76
5,CCTTACGGGTCACCGACAGGTTATAGCATTTGGA,4.44
6,CGAACTAGGTCAGCCAGGACAGTGAATACATTGA,3.1
7,TTACCAAGGTGGGCTGAGGTCGTTGATCCAACTC,2.6
8,GCACATAGGTAATACAAGGTGAAAGTCCGATTGT,0.394
9,CGTCCATGGTCATAGGAGGTCAGTGAAGACAGAT,2.94
10,GGAACGTGGGCAAAGTTGATAGCATCTGTCGACG,-0.399
11,AGTCAAAGTTCACTAGGTAATGTAAGATTCAGCT,3.84
12,GCGACTGGGGTATCAGCAGGTTACCATAACTTAA,-0.202
13,TCGAGTAGGTTAGGGGCATGCAGAATGGCGTCGA,0.195
14,CCGAGTAGGTTATGGGGCGTTCAGGCAACGGTGA,0.0035
15,CCTACTGGGCCAAAAAAGTCATTGATGCCGATAA,-0.174
16,GCTCGGCGGACAAGGTCAGAGCTTTGTCCGTAGA,0.376
17,CAAACTCGGTCACAGAGGTCAAAGTCCGTGCGTA,7.57
18,GTACCCAGGTGAATAGGTCGTTGATGAGTAGGCG,0.54
19,GCAATTAGTTGAAAGGGCAACCGAATGATTCTCG,0.238
20,CGTACGAGGGCATGAGTTGATAGCAAATGCCGAT,1.36

row,Sequence,PBM binding z-score
1,CCGACTGGGGCAAAGGTTACTATACTCAGTACGA,1.12
2,GTACCAAGGTGAATAGGTCCTTGATGAGTAGGCG,0.968
3,CCTGCTAGGTCTTGGTCAGCTAATCTACAGTATG,-0.434
4,CCGACTGCGGCAAAGGTTACCATACTCAGTACGA,0.959
5,CCAACTAGGTCACAGAGGTCAAAGTCCGTGCGTA,7.88
6,ATTGAAAGGTCGTGAGGTGAGTATACAGAAAGGC,3.71
7,CCTTACGGGTCACTGCCAGGTTATAGCATTTGGA,3.73
8,GCAGACAGGTGAAAGGCAGGTAACTCAGGGTGGC,-0.303
9,CGTCAAAGTTCAGCTAAGGTAACGTAAAGCACGC,3.33
10,GGAACGAGGCCATTCGAGTTGATAGCATGGCGAT,1.43
11,CCTAGTTGGTCTAGGTCACACACGCTATAGGTAC,1.42
12,AGAATGAGGTTAAGATCAAGGAAACAGAATACAT,1.09
13,AGCTCTAGGTAACAAGTTCAGTGAAAGAGAGGAC,1.94
14,TCATATAGGTAAACAGGTGCAAGTCCGTAAGTTA,3.49
15,TAGCCTAGGTCATGCGGGCCACTATAGTGTCGGC,3.58
16,CGTCCAAGGTCAGAGAGGTCAGTTAATGCCGAGT,7.74
17,TCGAGTAGGTTACCAGTGGGGCATTCAGCTTTCT,0.134
18,TCATATAGGTAAACGTGAAAGTCGAACGATATGA,0.503
19,ATATCTAGGTAAGACTCAGTTCAGTGAAGAACGC,0.941
20,ACTTACGGGTCAACGAGGTTATAGCGCGCGTATA,7.58
